The campaign covered roughly 39,000 compounds. About 220 (0.56%) showed activity. The entries come from a sample that favours actives as a whole. A number with no mark means an inactive call.
What follows are compounds tested on Escherichia coli K-12 BW25113 (assay: relative growth (OD600 normalised to plate interquartile mean) (fraction); higher = less growth inhibition, active = 0.2 or less). Details: 50 µM; LB; incubation time: overnight (16-24 h).
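Also: Wild-type cells incubated without shaking, value is the mean of two biological replicates.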

SMILES	relative growth
C[C@@H]1CN([C@@H](C)CO)C(=O)Cc2cc(NC(=O)Nc3ccc(C(F)(F)F)cc3)ccc2O[C@@H]1CN(C)Cc1ccc(C(=O)Nc2ccccc2N)cc1	1
CC1=C(/C=C/C(C)=C/C=C/C(C)=C/C(=O)O)C(C)(C)CCC1	0.987
O=C(O)CCC(=O)N1CC(=O)Nc2ccccc21	0.964
NCC1CCC(N)C(OC2C(N)CC(N)C(OC3OC(CO)C(O)C(N)C3O)C2O)O1 (stereo not given)	0.947
C[C@H]1CN([C@@H](C)CO)C(=O)c2cc(NS(=O)(=O)c3cccs3)ccc2O[C@@H]1CN(C)Cc1ccc(Cl)c(Cl)c1	0.995
O=c1[nH]c(=O)n([C@H]2C[C@H](O)[C@@H](CO)O2)cc1F	0.0339 (active)
CN1CCN(c2c(F)cc3c(=O)c(C(=O)O)cn4c3c2OCN4C)CC1	0.0475 (active)
CC[C@H](C)[C@H](N)C1=N[C@H](C(=O)N[C@@H](CC(C)C)C(=O)N[C@H](CCC(=O)O)C(=O)N[C@H](C(=O)N[C@H]2CCCCNC(=O)[C@H](CC(N)=O)NC(=O)[C@@H](CC(=O)O)NC(=O)[C@H](Cc3cnc[nH]3)NC(=O)[C@@H](Cc3ccccc3)NC(=O)[C@H]([C@@H](C)CC)NC(=O)[C@@H](CCCN)NC2=O)[C@@H](C)CC)CS1	0.909
CON=C(C(=O)NC1C(=O)N2C(C(=O)O)=C(C[N+]3(C)CCCC3)CSC12)c1csc(N)n1.[Cl-] (stereo not given)	0.0437 (active)
C[C@H]1CCCCO[C@H](CN(C)C(=O)Nc2ccccc2)[C@@H](C)CN([C@@H](C)CO)C(=O)c2cc(NS(=O)(=O)c3cccs3)ccc2O1	1.02
Cc1noc(C)c1NC(=O)Nc1ccc2c(c1)CC(=O)N([C@@H](C)CO)C[C@H](C)[C@H](CN(C)S(=O)(=O)c1ccccc1)O2	0.971
C[C@H](CO)N1C[C@H](C)[C@@H](CN(C)S(=O)(=O)c2cn(C)cn2)Oc2ccc(NC(=O)Nc3ccc(F)cc3)cc2CC1=O	0.986
CC[C@H]1OC(=O)[C@H](C)[C@@H](O[C@H]2C[C@@](C)(OC)[C@@H](O)[C@H](C)O2)[C@H](C)[C@@H](O[C@@H]2O[C@H](C)C[C@H](N(C)C)[C@H]2O)[C@](C)(O)C[C@@H](C)[C@@H]2N[C@@H](COCCOC)O[C@H]([C@H]2C)[C@]1(C)O	0.469
COc1ccc([Si](C)(C)[C@H]2[C@H](CCOC(=O)NCCCCCC(=O)NO)O[C@]3(C(=O)N(Cc4cccc(N5CCCCC5=O)c4)c4ccccc43)[C@@H]2C)cc1	1.02
CN(C)[C@@H]1C(=O)[C@@H](C(=O)NCNCCCC[C@H](N)C(=O)O)C(=O)[C@@]2(O)C(=O)[C@@H]3C(=O)c4c(O)cccc4[C@@](C)(O)[C@H]3C[C@@H]12	0.977
C[C@@H]1CCCCO[C@H](CN(C)C(=O)Nc2ccccc2)[C@H](C)CN([C@@H](C)CO)C(=O)c2cc(NC(=O)c3ccccc3)ccc2O1	0.982
O=C(C[C@H]1C[C@H]2c3cc(NS(=O)(=O)c4ccc(F)cc4)ccc3O[C@H]2[C@H](CO)O1)NCc1ccccn1	0.998
C[C@@H]1CN([C@H](C)CO)C(=O)Cc2cc(NC(=O)C3CCCCC3)ccc2O[C@H]1CN(C)Cc1ccc(C(=O)Nc2ccccc2N)cc1	0.979
CC[C@H]1OC(=O)[C@H](C)[C@@H](O[C@H]2C[C@@](C)(OC)[C@@H](O)[C@H](C)O2)[C@H](C)[C@@H](O[C@@H]2O[C@H](C)C[C@H](N(C)C)[C@H]2O)[C@](C)(O)C[C@@H](C)C(=O)[C@H](C)[C@@H](O)[C@]1(C)O	0.0484 (active)
C[C@@H]1CN([C@@H](C)CO)S(=O)(=O)c2ccc(C#CC(C)(C)O)cc2O[C@@H]1CN(C)Cc1ccccc1	1

SMILES	relative growth
C[C@H](CO)N1C[C@H](C)[C@H](CN(C)C(=O)Nc2ccc(F)cc2)Oc2ncc(Br)cc2C1=O	0.974
C[C@@H]1CCCCO[C@@H](CN(C)C(=O)C2CCCCC2)[C@H](C)CN([C@H](C)CO)C(=O)c2cc(NS(=O)(=O)c3ccccc3)ccc2O1	0.989
O=P(O)(O)CN(CCN(CP(=O)(O)O)CP(=O)(O)O)CP(=O)(O)O	0.926
CC[C@@H]1OC(=O)[C@@H](C)[C@H](O[C@H]2C[C@@](C)(OC)[C@@H](O)[C@H](C)O2)[C@@H](C)[C@H](O)[C@@](C)(O[C@@H]2O[C@H](C)C[C@H](N(C)C)[C@H]2O)C[C@H](C)C(=O)[C@@H](C)[C@H](O)[C@@]1(C)O	0.427
COc1ccc(NC(=O)N(C)C[C@@H]2OCCCC[C@H](C)Oc3ccc(NS(=O)(=O)c4cccs4)cc3C(=O)N([C@H](C)CO)C[C@H]2C)cc1	0.941
C[C@@H]1CN([C@H](C)CO)C(=O)Cc2cc(NC(=O)Nc3ccc(F)cc3)ccc2O[C@@H]1CN(C)Cc1ccc(Cl)c(Cl)c1	1.02
O=C(C[C@H]1C[C@H]2c3cc(NC(=O)Nc4ccc(C(F)(F)F)cc4)ccc3O[C@H]2[C@H](CO)O1)NCc1ccc(Cl)cc1	0.973
Cn1sccc1=O	0.0369 (active)
C[C@H]1CN([C@@H](C)CO)C(=O)c2cccc(NS(=O)(=O)c3cccs3)c2O[C@@H]1CN(C)S(=O)(=O)c1ccc(F)cc1	1.02
Cc1ccc(S(=O)(=O)N(C)C[C@H]2OCCCC[C@@H](C)Oc3ccc(NC(=O)Nc4c(C)noc4C)cc3C(=O)N([C@@H](C)CO)C[C@@H]2C)cc1	0.961
CO[C@@H]1[C@@H](OC(=O)c2ccc(C)[nH]2)[C@@H](O)[C@@H](Oc2ccc3c(c2C)OC(=O)[C@H](NC(=O)c2[nH]cc(CC(=O)Nc4cc5ccc(O[C@@H]6OC(C)(C)[C@H](OC)[C@@H](OC(=O)c7ccc(C)[nH]7)[C@H]6O)c(C)c5oc4=O)c2C)C3)CC1(C)C	0.0629 (active)
N=c1sccn1CC(=O)O	1.04
CCOC(=O)/C(=N/O)c1csc(N)n1	0.997
C[C@@H]1CN([C@H](C)CO)C(=O)c2cc(NC(=O)c3ccncc3)ccc2O[C@@H](C)CCCCO[C@H]1CN(C)Cc1ccc(C(F)(F)F)cc1	1
NC[C@H]1O[C@H](O[C@H]2[C@H](O)[C@@H](O[C@H]3O[C@H](CO)[C@@H](O)[C@H](N)[C@H]3O)[C@H](N)C[C@@H]2N)[C@H](N)[C@@H](O)[C@@H]1O	0.0328 (active)
C[C@@H]1CN([C@H](C)CO)C(=O)Cc2cc(NS(=O)(=O)c3cccs3)ccc2O[C@@H]1CN(C)Cc1ccc(Cl)c(Cl)c1	1.01
O=C([O-])CCC(=O)OCC(NC(=O)C(Cl)Cl)C(O)c1ccc([N+](=O)[O-])cc1.[Na+] (stereo not given)	0.0517 (active)
CC[C@@H](C)CCCC(=O)N[C@@H](CCN)C(=O)N[C@H](C(=O)N[C@@H](CCN)C(=O)N[C@H]1CCNC(=O)[C@H]([C@@H](C)O)NC(=O)[C@H](CCN)NC(=O)[C@H](CCN)NC(=O)[C@H](CC(C)C)NC(=O)[C@@H](CC(C)C)NC(=O)[C@H](CCN)NC1=O)[C@@H](C)O	0.262
CN(C)CCCNC(=O)C[C@H]1CC[C@H]2[C@@H](COC[C@@H](O)CN2C(=O)c2cc(Cl)cc(Cl)c2)O1	0.968
Cc1noc(C)c1NC(=O)Nc1cccc2c1O[C@@H](CN(C)Cc1ccc(-c3ccccc3)cc1)[C@H](C)CN([C@@H](C)CO)C2=O	1.01
